In PubChem BioAssay (EPA / NIEHS):
More than one record can exist for a structure, and the calls need not agree. Activity calls are given as the source filed them. The calls were made as follows: active = hit-call score of the fitted dose curve at least 0.9, where 1 is the maximum; inactive = score below 0.9.

These molecules were tested on Interleukin-8 (IL8), CXCL8 (gene 3576) (assay: BSK_3C_IL8: BioMAP Diversity Plus: 3C Assay for Interleukin-8 (IL8) Biomarker Activity (AID 2283020)). Settings: primary human endothelial cells (HUVEC); actives raise or lower the signal.
Procedure: BSK_3C is a cell-based, multiplexed-readout assay that uses umbilical vein endothelium, a human vascular primary cell, with measurements taken at 24 hours after chemical dosing in a 96-well plate.BSK_3C_IL8 is an assay component measured in the BSK_3C assay. It measures IL-8 antibody related to regulation of gene expression using ELISA technology.Data from the assay component BSK_3C_IL8 was analyzed into 1 assay endpoint. This assay endpoint, BSK_3C_IL8, was analyzed with bidirectional fitting relative to DMSO as the negative control and baseline of activity. Using a type of binding reporter, gain or loss-of-signal activity can be used to understand changes in the signaling as they relate to the gene CXCL8. Furthermore, this assay endpoint can be referred to as a primary readout, because this assay has produced multiple assay endpoints where this one serves a signaling function. To generalize the intended target to other relatable targets, this assay endpoint is annotated to the cytokine intended target family, where the subfamily is interleukins.
The levels of cell surface (or secreted, indicated by the prefix "s") biomarker endpoints were measured by ELISA. Overt cytotoxicity to cells in confluent adherent cultures (all systems other than the BT system) was assessed by measuring total protein levels using sulforhodamine B (SRB) staining in parallel cultures at the time of biomarker measurements, indicated as SRB endpoints. For proliferation assays for adherent cell types, individual cell types are cultured at sub-confluence and relative cell numbers quantified by SRB staining at time points optimized for each system (48 h: 3C and CASM3C systems; 72 h: BT and HDF3CGF systems; 96 h: SAg system). SRB was performed by staining cells with 0.1% SRB after fixation with 10% TCA and reading wells at 560 nm.Viability and proliferation of PBMC (T cells) was quantified by Alamar Blue reduction for the SAg and BT systems. For PBMC viability (referred to as PBMC Cytotoxicity within the assay endpoint names), cells were plated (75,000/well in a 96-well plate) and then chemical samples added for 1 h before addition of activators, SEB and TSST-1 (20 ng/mL final concentration each). Cells were incubated for 90 h. Then, Alamar Blue (20 uL/well) (Invitrogen, Cat DAL1100) was added for 6 h, and the plates were read with a fluorescence microplate reader at 546/580 nm (excitation/emission). For PBMC proliferation, cells were plated and activated as above but incubated for only 16 h prior to addition of Alamar Blue. Plates were read after 6 h.
With `C[C@]12CCC(=O)C[C@@H]1CC[C@@H]1[C@@H]2CC[C@]2(C)[C@@H](O)CC[C@@H]12` the AC50 was 21.5 µM (active). In the case of `O=C(O)CCC(F)(C(F)(F)F)C(F)(F)F`, the outcome was “inactive”. In the case of `COP(=S)(OC)Oc1ccc(S(=O)(=O)N(C)C)cc1`, the outcome was “inactive”. For `CCCCCCCCc1ccc(O)cc1`, the AC50 was 34.6 µM (active). With `Oc1cccc2cccnc12` the outcome was “inactive”. With `O=Cc1cccc(Oc2ccccc2)c1` the outcome was “inactive”. In the case of `O=c1[nH]c(=O)[nH]c(=O)[nH]1`, the outcome was “inactive”. `C=CC(=O)OCCCCCC(C)C` was tested, and the outcome was “inactive”. `COC[C@H](C)N(C(=O)CCl)c1c(C)csc1C` was tested, and the outcome was “inactive”. In the case of `CC1(C)Cc2cccc(O)c2O1`, the outcome was “inactive”. In the case of `OCc1ccco1`, the outcome was “inactive”. With `COC(=O)c1sccc1S(=O)(=O)NC(=O)Nc1nc(C)nc(OC)n1` the outcome was “inactive”. `CCSC(C)CC1CC(=O)C(C(CC)=NOC/C=C/Cl)=C(O)C1` (stereo not given) was tested, and the outcome was “inactive”. With `ClCC(Cl)CCl` the outcome was “inactive”. For `Nc1ncc([N+](=O)[O-])s1`, the outcome was “inactive”. With `COc1cc(-c2ccc(N)c(OC)c2)ccc1N` the AC50 was 14.4 µM (active) and the outcome was “inactive”. With `CC(C)(c1ccccc1)c1ccc(O)c(C(C)(C)c2ccccc2)c1` the AC50 was 10.1 µM (active). For `CC(C)c1ccc(CO)cc1`, the outcome was “inactive”. For `O=S(=O)(c1ccc(Cl)cc1)c1ccc(Cl)cc1`, the outcome was “inactive”. With `O=C(O)C(F)(F)C(F)(F)C(F)(F)C(F)(F)C(F)(F)C(F)(F)F` the AC50 was 13.9 µM (active) and the outcome was “inactive”. For `CCNc1nc(NC(C)(C)C)nc(SC)n1`, the outcome was “inactive”. `CC(=O)[O][Hg][c]1ccccc1` was tested, and the AC50 was 6 µM (active). In the case of `COP(=S)(OC)Oc1c(Cl)cc(C)cc1Cl`, the outcome was “inactive”. With `O=[N+]([O-])c1ccc(O)c([N+](=O)[O-])c1` the outcome was “inactive”. In the case of `CC(C)(C)c1cc(O)ccc1O`, the outcome was “inactive”. `COP(=S)(OC)Oc1cc(Cl)c(Cl)cc1Cl` was tested, and the outcome was “inactive”. In the case of `CC(=O)C(Cl)C(=O)N(C)C` (stereo not given), the AC50 was 11.7 µM (active). `Nc1cccc2ccccc12` was tested, and the outcome was “inactive”. For `NC(=O)O`, the outcome was “inactive”. In the case of `CC(C)(C)CC(C)(C)c1ccc(O)cc1`, the AC50 was 10.1 µM (active). In the case of `O=C(Nc1ccc2[nH]ccc2c1)c1cc2cc(F)ccc2n1Cc1cccc(F)c1`, the AC50 was 6.43 µM (active). For `C[C@@H]1C[C@@H]([C@H](O)CC2CC(=O)NC(=O)C2)C(=O)[C@@H](C)C1`, the AC50 was 6.06 µM (active). For `Oc1ccc(-c2ccccc2)cc1`, the outcome was “inactive”. `NC(=S)Nc1ccccc1` was tested, and the outcome was “inactive”. In the case of `O=C(O)C(F)(F)C(F)(F)C(F)(F)C(F)(F)C(F)(F)C(F)(F)C(F)(F)C(F)(F)C(F)(F)C(F)(F)F`, the outcome was “inactive” and the AC50 was 29 µM (active). For `ClC(Cl)=C(Cl)C(Cl)=C(Cl)Cl`, the AC50 was 32.4 µM (active). With `CCC(=O)C(CC(C)N(C)C)(c1ccccc1)c1ccccc1` (stereo not given) the outcome was “inactive”.
